# Assay results from PubChem BioAssay (EPA / NIEHS).
# The source made the active and inactive calls. Rule for the calls: active = hit-call score of the fitted dose curve at least 0.9, where 1 is the maximum; inactive = score below 0.9.
# Experiment: APR_HepG2_CellLoss_1hr: Apredica 1-hour HepG2 Assay for Cell Loss (AID 2282668);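 note: curves fitted both ways against DMSO so gain or loss of cells counts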
# Details: high-content imaging
# Procedure: APR_HepG2_1hr is a cell-based, multiplexed-readout assay that uses HepG2, a human liver cell line, with measurements taken at 1 hour after chemical dosing in a 384-well plate.APR_HepG2_CellLoss_1hr is one of 10 assay component(s) measured or calculated from the APR_HepG2_1hr assay. It is designed to make measurements of cell number, a form of viability reporter, as detected with fluorescence intensity signals by HCS Fluorescent Imaging technology.Data from the assay component APR_HepG2_CellLoss_1hr was analyzed into 1 assay endpoint. This assay endpoint, APR_HepG2_CellLoss_1hr, was analyzed with bidirectional fitting relative to DMSO as the negative control and baseline of activity. Using a type of viability reporter, measures of all nuclear dna for gain or loss-of-signal activity can be used to understand the viability at the cellular-level. Furthermore, this assay endpoint can be referred to as a secondary readout, because this assay has produced multiple assay endpoints where this one serves a viability function. To generalize the intended target to other relatable targets, this assay endpoint is annotated to the cell cycle intended target family, where the subfamily is proliferation.
# Cells were treated with dimethyl sulfoxide (DMSO) as a solvent control at a final concentration of 0.5% v/v or with compounds in DMSO with a resulting final DMSO concentration of 0.5% v/v. Compound treatment was done at concentrations of 0.39, 0.78, 1.56, 3.12, 6.24, 12.5, 25, 50, 100, and 200 uM in duplicate on each plate. Cells were treated with compounds for 1, 24, or 72 hr. Carbonyl […] m-chloro-phenylhydrazone (CCCP) and taxol were used as positive controls for mitochondrial function and cytoskeletal stability, respectively; DMSO served as the negative control for this experiment. Cells were fixed by the direct addition of 50 uL formaldehyde in Hank's Balanced Salt Solution (HBSS) to a final concentration of 3.7%. After incubation in the fixation medium for 30 min at room temperature (293-298 K), cells were rinsed twice with HBSS and treated with cell permeabilization buffer (16 uL of 0.5% Triton X-100) for 10 min at room temperature (293-298 K) before labeling. For mitochondrial membrane potential and mitochondrial measurements, pre-fixed cells were incubated with 50 uL of MitoTracker Red CMXRos (Invitrogen) at a concentration of 250 nM for 30 min before fixation. In the remaining cases, post-fixed cells were labeled by incubation with a multiplexed mixture of primary antibodies in HBSS for 60 min at room temperature (293-298 K) to detect immunoreactivity of c-Jun (1:500), phospho-histone H3 (1:100), phospho-histone H2A.x (1:200), p53 (1:400), alpha-tubulin (1:200) and Hoechst 33342 (2 ug/mL). Cells were labeled for multiplexed imaging on two separate plates: a) Hoechst 33342, MitoTracker Red, phospho-histone H3, and alpha-tubulin, and b) Hoechst 33342, phospho-histone H2A.x, and c-Jun. A final rinse with HBSS (50 uL) was performed before analysis. The primary and secondary antibodies for the proteins were phospho-histone H3 (rabbit anti-phospho-histone H3 and FITC-donkey anti-rabbit IgG), phospho-histone H2A.x (mouse anti-phospho-histone H2A.x and FITC-donkey anti-mouse IgG), c-Jun (rabbit anti-phospho-c-Jun and Cy3-donkey anti-rabbit IgG), p53 (sheep anti-p53 and Cy5-donkey anti-sheep IgG), alpha-tubulin (mouse anti-alpha-tubulin and Cy5-donkey anti-mouse IgG). These antibodies are available as the CellCiphr HepG2 assay kit (Millipore).Digital images of each well were captured using a Cellomics ArrayScan VTI (Thermo Scientific Cellomics) (0.8 NA objective, 0.63x optical coupler, and XF-93 filter set) at 20x magnification. The images were acquired using the autofocus feature of the ArrayScan instrument, which entails the following steps. First, the camera focuses on channel 1 (Hoechst 33342), where nuclei are identified. Second, a Z offset of 1 um is used for capturing mitochondria (MitoTracker Red). […]
Compound,outcome,AC50
CC1(C)C(C=C(Cl)Cl)C1C(=O)OC(C#N)c1ccc(F)c(Oc2ccccc2)c1 (stereo not given),inactive,
CCCN(CCC)c1c([N+](=O)[O-])cc(C(F)(F)F)cc1[N+](=O)[O-],inactive,
O=S(=O)(O)C(F)(F)C(F)(F)C(F)(F)C(F)(F)C(F)(F)C(F)(F)C(F)(F)C(F)(F)F,inactive,
CC(C)OC(=O)Nc1cccc(Cl)c1,inactive,
N#CN,inactive,
C[C@H]1[C@H](c2ccc(Cl)cc2)SC(=O)N1C(=O)NC1CCCCC1,inactive,
COP(=O)(OC)OC=C(Cl)Cl,inactive,
CNC(=O)CSP(=S)(OC)OC,inactive,
CNC(=O)Oc1cccc(N=CN(C)C)c1,inactive,
COC(=O)c1ccccc1CS(=O)(=O)NC(=O)Nc1nc(OC)cc(OC)n1,inactive,
CCOCN(C(=O)CCl)c1c(C)cccc1CC,inactive,
CCOC1Oc2ccc(OS(C)(=O)=O)cc2C1(C)C (stereo not given),inactive,
Cc1[nH]c(=O)n(C(C)(C)C)c(=O)c1Cl,inactive,
CCC(C)(C)C(=O)OC1=C(c2ccc(Cl)cc2Cl)C(=O)OC12CCCCC2,inactive,
O=S1OCC2C(CO1)C1(Cl)C(Cl)=C(Cl)C2(Cl)C1(Cl)Cl (stereo not given),inactive,
N#Cc1c(Cl)c(Cl)c(Cl)c(C#N)c1Cl,,15.8 µM (active)
CC1(c2ccc(Oc3ccccc3)cc2)OC(=O)N(Nc2ccccc2)C1=O (stereo not given),inactive,
CCS(=O)(=O)c1cccnc1S(=O)(=O)NC(=O)Nc1nc(OC)cc(OC)n1,inactive,
CN1CSC(=S)N(C)C1,inactive,
O=C(Nc1ccccc1)Nc1cnns1,inactive,

Compound,outcome,AC50
O=[N+]([O-])c1c(Cl)c(Cl)c(Cl)c(Cl)c1Cl,inactive,
O=C(O)C(F)(F)C(F)(F)C(F)(F)C(F)(F)C(F)(F)C(F)(F)C(F)(F)F,inactive,
CCCN(CCOc1c(Cl)cc(Cl)cc1Cl)C(=O)n1ccnc1,inactive,
COc1nn(CSP(=S)(OC)OC)c(=O)s1,inactive,
COC(=O)c1ccccc1S(=O)(=O)NC(=O)Nc1nc(C)nc(OC)n1,inactive,
Cc1cc(C)nc(NC(=O)NS(=O)(=O)c2ccccc2C(=O)OC2COC2)n1,inactive,
O=C(NC(=O)c1c(F)cccc1F)Nc1ccc(OC(F)(F)C(F)OC(F)(F)F)c(Cl)c1 (stereo not given),inactive,
C#CCN1C(=O)COc2cc(F)c(N3C(=O)C4=C(CCCC4)C3=O)cc21,inactive,
COc1cc(OC)nc(NC(=O)NS(=O)(=O)c2cc(NC=O)ccc2C(=O)N(C)C)n1,inactive,
COP(=S)(OC)Oc1ccc([N+](=O)[O-])cc1,inactive,
CC(C)(C)C(O)C(Oc1ccc(Cl)cc1)n1cncn1 (stereo not given),inactive,
[2H]C1([2H])[n+]2ccccc2-c2cccc[n+]2C1([2H])[2H],inactive,
O=C1c2ccccc2C(=O)N1SC(Cl)(Cl)Cl,inactive,
Oc1cc(Cl)ccc1Oc1ccc(Cl)cc1Cl,,114 µM (active)
O=C(O)CCCOc1ccc(Cl)cc1Cl,inactive,
OCCOc1ccccc1,inactive,
CCC(C)(NC(=O)c1cc(Cl)c(C)c(Cl)c1)C(=O)CCl (stereo not given),inactive,
CCN(CC)C(=O)SCc1ccc(Cl)cc1,inactive,
COC(=O)c1ccccc1S(=O)(=O)NC(=O)N(C)c1nc(C)nc(OC)n1,inactive,
CC(C)(C)C(O)/C(=C\c1ccc(Cl)cc1Cl)n1cncn1 (stereo not given),inactive,
